High-throughput results deposited in PubChem BioAssay by Buhrlage Lab, Dana-Farber Cancer Institute and Novartis Institutes for BioMedical Research (Cambridge, Mass).
USP30 inh: human USP30 deubiquitinase inhibition. Q70CQ3. purified USP30, Ub-rhodamine cleavage fluorescence. inhibition, % at 25 µM. 47,000 compounds, 5.3% hits
USP8 inh: blocks human USP8 ubiquitin-rhodamine cleavage. purified USP8, Ub-rhodamine cleavage fluorescence, 30 min. 47,000 compounds, 4.2% hits. inhibition, % at 20 µM
USP10 block: human USP10 deubiquitinase inhibition; inhibition, % at 20 µM; 47,000 compounds, 1.1% hits; AID 1645856; purified USP10, Ub-rhodamine fluorescence, 60 min
USP28 inh: human USP28 deubiquitinase inhibition. Q96RU2. purified USP28, Ub-rhodamine cleavage fluorescence, 30 min. inhibition, % at 25 µM. 47,000 compounds, 3% hits
USP17 inh: human USP17-like deubiquitinase inhibition. purified USP17, Ub-rhodamine cleavage fluorescence, 3 h. inhibition, % at 50 µM. 47,000 compounds, 6.5% hits. AID 1645855
The depositor's hits bear a star; i = inactive. A selection: hits, their analogues and other compounds. The true share with any hit is near 14%. No stated cut-off is given here; in the data, active means inhibition above about 30%; inactive means the rest.

SMILES	USP30 inh	USP8 inh	USP10 block	USP28 inh	USP17 inh
Cc1cc(C)n(-c2ccc(C(=O)NCc3cc(F)cc(F)c3)cn2)n1	0	-15	0	-4	-9
Cc1ccc2nc(NC(=O)CSc3nnc(-c4ccncc4)n3C3CC3)sc2c1	-25	-1	-2	-4	57*
COc1ccc(CN[C@H]2[C@H](O)[C@H](O)C[C@@H]2c2cncnc2)cn1	-19	35*	-2	20	-6
CC(C)CC1Nc2ccc(C(=O)NCCCN3CCCC3)cc2NC1=O (centres undefined)	5	85*	2	0	38*
COc1cccc(C(=O)Nc2nc(-c3ccc4c(c3)NC(=O)C(C)O4)c(C)s2)c1 (centres undefined)	0	-8	1	0	-9
COc1ccc(NC(=O)Nc2nnc(CC(=O)N3CCCCC3)s2)c(OC)c1	1	2	3	3	5
NCC(=O)N1CCCC2(Cc3ccccc3CN2S(=O)(=O)c2ccccc2)C1 (centres undefined)	44*	-215	-1	12	-9
O=C(Nc1cccc(OC(=O)c2ccc(Cl)cc2)c1)c1ccc(Cl)cc1	-3	18	13	4	63*
CCc1cc2c3c([nH]c2cc1S(=O)(=O)NCc1ccccc1)CCCC3=O	-31	-23	4	11	-17
COc1ccc(CC(=O)Nc2cccn3nc(C(C)C)nc23)cc1Cl	-93	-15	-6	-14	-52
COc1ccc(NC(=O)COC(=O)Cn2cnc3ccccc32)cc1OC	-5	-40	0	-10	-6
CC(=O)N1C[C@H]2[C@@H](C1)c1ccccc1[C@@H]2NC(=O)c1ccc2c(c1)OCO2	6	-2	-1	-5	1
Cc1ccccc1NC(=O)N1CC[C@@H]2CN(CC(C)C)S(=O)(=O)[C@@H]2CC1	6	-8	0	9	4
O=C(Nc1ccc(Sc2ccc(F)cc2)cc1)c1cccc(C(F)(F)F)c1	40*	22	10	24	17
O=c1[nH]c2ccccc2n1CCCOc1ccc(Cl)cc1	6	5	6	40*	7
Cc1ccc2[nH]c(=O)c(-c3noc(CCC(=O)NC4CCCC4)n3)cc2c1	-60	6	8	-31	-67
O=C1C[C@@H](O)[C@H](O)[C@@]23O[C@@]12C1(Oc2cccc4cccc(c24)O1)[C@@H]1O[C@@H]1[C@@H]3O	4	-11	-5	46*	81*
Cc1cc(C)nc(N2CCC(N(CCN(C)C)C(=O)c3ccc4c(c3)OCO4)CC2)n1	-3	16	0	-3	-14
CCCCCCCc1cc(O)cc(OC(=O)c2c(CCCCCCC)cc(O)cc2O[C@H]2O[C@H](C(O)CO)[C@@H](O)[C@@H]2O)c1 (some centres undefined)	-33	0	12	83*	40*
CN(C)CCc1cc2c(c3c1ccc1ccccc13)OCO2	31*	8	-2	75*	17
Cn1c(=O)[nH]c(=O)c2c(C3C(=O)Nc4ccccc43)c(-c3ccc(F)cc3)[nH]c21 (centres undefined)	-25	-39	5	-9	-6
O=C(COc1ccc(C2CCCCC2)cc1)Nc1ccc(-c2nn3cnnc3s2)cc1	66*	33*	35*	45*	72*
Cc1ccc(C)c(NC(=O)C2CCCN(S(=O)(=O)N3CCOCC3)C2)c1 (centres undefined)	-18	-1	-4	-11	-17
Cc1ncsc1CN1C[C@H]2CC(OCc3ccccc3)C[C@H]2C1 (some centres undefined)	0	-2	1	0	-7
Cc1ccc(CNC(=O)Cc2nnc(-c3ccc4ncccc4c3)o2)cc1	-115	29	-5	11	31*
SMILES	USP30 inh	USP8 inh	USP10 block	USP28 inh	USP17 inh
COc1ccccc1C1=NC(c2ccc(C)cc2)N=C1C (centres undefined)	24	5	7	6	32*
O=C(Nc1ccc2c(c1)OCO2)C1CC(=O)N(CCc2ccccc2)C1 (centres undefined)	6	56*	-2	9	44*
Cc1ccccc1C(=O)Nc1c(-c2ccc3c(c2)OCO3)c(=O)c2ccccc2n1C	-5	4	1	-4	-2
COc1cccc(NC(=O)c2nn(-c3cccc(F)c3)c(OC)cc2=O)c1	9	21	-1	11	5
O=C(Nc1noc(-c2ccccc2)n1)c1ccc(Br)cc1	25	38*	18	7	21
O=C(OCc1cnc(Cl)s1)c1ccc([N+](=O)[O-])cc1	3	-132	4	41*	-3
O=c1oc2c3c(c(Cl)cc2c2c1CCCC2)OCN(Cc1ccccc1)C3	-120	82*	5	-24	44*
CNC(=O)c1cccc(C2CN(C(=O)CC3CCCC3)CCN2C)c1 (centres undefined)	-11	-3	-1	2	0
COc1ccc(-n2nnc(C(=O)N3CCC4(CC3)OCCO4)n2)cc1	9	13	0	5	12
Cc1cccc(-n2nnc(C(=O)Nc3ccc(F)cc3)c2C)c1	32*	18	4	19	19
O=S(=O)(Nc1ccc2[nH]ncc2c1)c1ccc(Cl)cc1F	7	37*	1	5	19
Cc1ccc(OCC(=O)N(C)Cc2cc(=O)[nH]c3ccccc23)c(C)c1	13	11	0	12	14
O=C(Cn1cc(-c2nc(C3CC3)no2)ccc1=O)Nc1ccccc1	-19	3	10	0	49*
O=c1c2ccccc2nc(CSc2nc3ccc4[nH]snc4c3n2)n1-c1ccccc1	37*	15	2	51*	51*
CC1Cc2cc(S(=O)(=O)N3CCCC3)ccc2N1C(=O)C1CC1 (centres undefined)	15	9	0	25	1
Cc1ccc(N2CCCn3c2nc2c3c(=O)n(CCN3CCOCC3)c(=O)n2C)cc1	34*	21	3	17	16
Cc1ccc(NC(=O)Cn2c(N3CCOCC3)nc3cc(C)n(C)c3c2=O)cc1	49*	5	-4	-11	14
O=c1ccc(-c2noc(-c3n[nH]c4ccccc34)n2)c[nH]1	-194	56*	0	-77	-27
CCc1nc(-c2cccc(NC(=O)c3ccc(C#N)cc3)c2)no1	0	2	8	15	0
COc1ccc(CC(=O)Nc2c(-c3ccc(F)cc3)nc3ccccn23)cc1OC	6	-1	0	-1	6
CC(=O)O[C@H]1CC[C@]2(C)[C@H]3Cc4c(O)cc5c(c4O[C@]3(C)CC[C@H]2C1(C)C)CNC5=O	0	-7	1	29	34*
CC(=O)O[C@H]1CC[C@]2(C)[C@H]3C(=O)C=C4[C@@H]5C[C@@](C)(C(=O)O)CC[C@]5(C)CC[C@@]4(C)[C@]3(C)CC[C@H]2C1(C)C	5	8	14	-7	7
